Giardia FBPA inh: qHTS Assay for Inhibitors of Fructose-1,6-bisphosphate Aldolase from Giardia Lamblia | A8B2U2 | purified Giardia FBPA | Potency, µM (highest dose often 59.6 µM), inactives show at the highest dose activity, negative = inhibition, hits mostly inhibitors | 290,000 compounds, 0.71% hits | AID 2451, 2010; further: potency means the concentration at half of the fitted maximal effect; on the % scale 0 is the no-effect control and ±100 the full control effect; nearly all actives have a fitted effect of over 55% in size
Target sequence (A8B2U2 whole entry, looked up): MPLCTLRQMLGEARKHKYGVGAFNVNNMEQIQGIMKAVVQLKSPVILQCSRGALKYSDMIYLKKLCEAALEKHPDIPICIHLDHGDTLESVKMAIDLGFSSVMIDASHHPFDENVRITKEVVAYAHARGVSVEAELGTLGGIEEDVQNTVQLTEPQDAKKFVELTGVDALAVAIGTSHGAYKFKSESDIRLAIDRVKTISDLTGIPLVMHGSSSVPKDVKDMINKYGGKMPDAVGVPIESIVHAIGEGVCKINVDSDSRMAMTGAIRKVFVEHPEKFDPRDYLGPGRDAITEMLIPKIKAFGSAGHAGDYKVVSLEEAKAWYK
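Giardia FBPA (40 nM reagent) was preincubated 10 min at RT with compound (up to 57.5 uM final), then substrate plus GAPDH/TPI/NAD/arsenate coupling system with diaphorase/resazurin was added; resorufin fluorescence (525/598 nm) was read after 20 min.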
LmPK inhibitor: qHTS Assay for Inhibitors of Leishmania Mexicana Pyruvate Kinase (LmPK); Q27686; purified LmPK, Kinase-Glo ATP luminescence, 1 h; Potency, µM (top dose mostly 57.5 µM), without a hit: top-dose activity change, negative = inhibition, hits mostly inhibitors; 290,000 compounds, 0.37% hits; AID 1721, 2009; further: potency means the concentration at half of the fitted maximal effect; on the % scale 0 is the no-effect control and ±100 the full control effect
Target sequence (Q27686 whole entry, looked up): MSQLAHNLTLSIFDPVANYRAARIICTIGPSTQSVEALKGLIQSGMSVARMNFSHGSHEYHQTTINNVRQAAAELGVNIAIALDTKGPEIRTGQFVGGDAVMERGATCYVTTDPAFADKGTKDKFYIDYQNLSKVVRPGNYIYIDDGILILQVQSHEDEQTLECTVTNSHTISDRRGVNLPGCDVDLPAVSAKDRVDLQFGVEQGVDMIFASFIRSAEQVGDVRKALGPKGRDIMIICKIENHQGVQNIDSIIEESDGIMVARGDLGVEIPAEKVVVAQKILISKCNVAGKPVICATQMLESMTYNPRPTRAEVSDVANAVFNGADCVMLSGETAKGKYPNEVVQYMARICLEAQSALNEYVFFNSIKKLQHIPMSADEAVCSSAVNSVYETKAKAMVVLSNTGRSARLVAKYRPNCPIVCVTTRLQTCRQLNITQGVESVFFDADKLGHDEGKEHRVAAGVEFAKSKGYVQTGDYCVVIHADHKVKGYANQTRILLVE
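Pyruvate kinase activity monitored as ATP production (luciferase luminescence). Conditions: 0.1 nM enzyme, 0.5 mM PEP, 0.1 mM ADP, 1 h, RT; normalized against uninhibited and no-enzyme wells.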
Sm TGR inh: qHTS Assay for the Inhibitors of Schistosoma Mansoni Peroxiredoxins; 360,000 compounds, 3% hits; purified TGR, DTNB reduction, TNB absorbance 405 nm; Potency, µM (series often up to 114 µM), inactives show top-dose activity change, negative = inhibition, hits mostly inhibitors; AID 485364, 2010; Schistosoma mansoni thioredoxin glutathione reductase (TGR), Q962Y6; further: potency means the concentration at half of the fitted maximal effect; on the % scale 0 is the no-effect control and ±100 the full control effect; nearly all actives have a fitted effect of over 60% in size
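TGR 20 nM + NADPH 100 uM (dispensed conc.), cpd preinc 15 min RT; start with NADPH (500 uM addition) then DTNB (15 mM addition). Kinetic TNB absorbance, 405 nm filter. Four-parameter Hill fit across titration.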
TbPYK inhibitor: qHTS of Trypanosoma Brucei Inhibitors. TbPYK enzyme, Kinase-Glo Plus ATP luminescence, 45 min. pyruvate kinase (Trypanosoma brucei), Q57TT1. Potency, µM (doses to about 76.8 µM), without a hit: at the top dose activity, negative = inhibition, actives largely listed as inhibitors. 410,000 compounds, 0.12% hits. AID 624173, 2012; further: potency means the concentration at half of the fitted maximal effect; on the % scale 0 is the no-effect control and ±100 the full control effect; nearly all actives have a fitted effect of over 50% in size
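Luminescence from Kinase-Glo Plus, added after a 45-minute room-temperature reaction, served as the end-point read-out. The enzyme and substrate were preincubated with compound before ADP (130 uM final) initiated turnover. Concentration-effect curves came from normalized qHTS data.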
Shiga inhibitor: A qHTS for Small Molecule Inhibitors of Shiga Toxin; AID 2315, 2010; 290,000 compounds, 9.2% hits; inhibition, % at 38.7 µM; Vero cells, Shiga toxin protein synthesis inhibition reporter; in the data active means inhibition mostly above about 28%, no sharp cut-off; inactive means mostly below about 43%; further: 0% is about no effect
CHX counter: Cycloheximide Counterscreen for Small Molecule Inhibitors of Shiga Toxin; cell reporter, cycloheximide protein synthesis inhibition counterscreen; max response, %; 300,000 compounds, 12% hits; AID 2314, 2010; in the data active means max response mostly above about 13%, no sharp cut-off; inactive means mostly below about 14%; further: read at 38.3 µM for the half of the compounds with a filed dose; 0% is about no effect
Starred values were filed as active, the others as inactive; u = inconclusive; x = not tested or not shown; [ ] = dose if it differs, or a comment. The full list was thinned out, with hits kept by preference. Unless noted, the call rests on the fitted dose curve; in most records, active means well fitted curve in the direction sought with a large enough effect; inconclusive means small, poorly fitted or top-dose-only effect, or another doubt; inactive means no such curve, though single readings can be large; an effect the other way counts as inactive or inconclusive.

SMILES | Giardia FBPA inh | LmPK inhibitor | Sm TGR inh | TbPYK inhibitor | Shiga inhibitor | CHX counter
CN(/N=C/c1cccnc1)c1cnn(-c2ccc(F)c(Cl)c2)c(=O)c1Cl | 3.8% | 3.6% | 15.8% | -10.7% | 82.2 | 20.3*
O=C(NCc1ccccc1)N1CCC(CO)(CCc2ccccc2)CC1 | 4.5% | -5.4% | 12.1% | -1.4% | -14.3 | 0.9
O=C(NCc1ccccc1Cl)c1ccc2c(c1)OCO2 | x | -4.0% | 1.8% | -5.4% | 32.2* | 17.9*
O=C(Nc1ccc(N2CCCCC2)cc1)c1ccc([N+](=O)[O-])o1 | 1.7% | -20.1% | -27.5% | -12.2% | 103.9* | 35.0*
Cc1ccc(NC(=O)c2ccc(OC(=O)CCN3C(=O)c4ccccc4C3=O)cc2)cc1 | -3.0% | 0.9% | -12.6% | 11.2% | 72.3* | 36.7*
CNCC(=O)NC(CCCN=C(N)N)C(=O)NC(C(=O)NC(Cc1ccc(O)cc1)C(=O)NC(C(=O)NC(Cc1cnc[nH]1)C(=O)N1CCCC1C(=O)NC(C)C(=O)O)C(C)C)C(C)C (stereo not drawn) | x | x | x | -3.9% | x | x
O=C(NC1=NCCS1)c1ccc(-c2ccc(Cl)cc2)o1 | 0.3% | 1.5% | -8.4% | 5.4% | 77.1* | 55.9*
COc1cccc(OCC(=O)NCCS(=O)(=O)N2CCN(c3ccccc3F)CC2)c1 | x | x | -8.1% | -1.7% | x | x
COc1ccc(CNC(=O)C2CCN(S(=O)(=O)c3ccc4c(ccn4C)c3)CC2)cc1 | x | x | 5.4% | 6.1% | x | x
CC1COC(=O)O1 (stereo not drawn) | 1.0% | x | x | x | -2.6 | 4.0
Cc1ccc(-c2c(C(=O)N3CCN(c4cc(Cl)ccc4C)CC3)oc(=O)c3ccccc23)cc1 | x | x | -2.0% | 0.2% | x | x
Cc1oc2ccc(O)c(CN3CCCC3)c2c1C(=O)Nc1ccc(C(C)C)cc1 | x | x | -1.5% | -6.3% | x | x
COC(=O)C1(CC2CC(c3ccc(Cl)cc3)=NO2)CCN(C(=O)OC(C)(C)C)CC1 (stereo not drawn) | x | x | -14.4% | 4.8% | x | x
Cc1cccc(/C=N\N=C\c2cccc(C)c2)c1 | 11.8% | 4.2% | 2.7% | -0.5% | x | 53.1*
CCNCC(=O)Nc1ccc(N2CCOCC2)cc1 | -12.1% | -3.3% | -11.3% | -2.2% | -9.8 | -3.3
COc1ccc(C(=O)Nc2ccc(C(=O)OCC(=O)c3ccccc3)cc2)cc1 | 9.6% | -1.9% | 0.8% | -3.3% | 39.5 | 18.8*
O=C1C=C(NCc2ccccc2)c2ccccc2C1=O | 1.26µM* | -0.8% | 28.2µM* | 3.3% | 80.5* | 56.2*
Cc1ccc(S(=O)(=O)N/N=C\C=C\c2ccccc2)cc1 | -1.5% | -0.3% | u | -4.0% | -12.6 | -2.3
Clc1cccc(CNc2cc(-c3ccccc3)nc3nncn23)c1 | x | x | -0.7% | -1.8% | x | x
Cc1cc(O)c(C)c2c1CC[C@H]1[C@H](C)C(=O)O[C@H]21 | 1.0% | x | x | x | x | x
O=C(c1ccco1)N(CCC(c1ccccc1)c1ccco1)Cc1ccccc1 (stereo not drawn) | 1.3% | 2.3% | 50.1µM* | -8.6% | 18.9 | 1.2
Cc1c(Cl)cccc1NC(=O)c1ncn(-c2ccccc2)n1 | x | x | -4.6% | 1.4% | x | x
CCOC(=O)c1nc(C)nc(Sc2n[nH]c(-c3cc(C(F)(F)F)cc(C(F)(F)F)c3)n2)c1C | 4.9% | 10.0% | 2.9% | 4.6% | -10.7 | -0.9
Cc1cc(-c2ccc(S(=O)(=O)NCc3ccccc3Cl)s2)on1 | x | x | 6.4% | -20.8%[15.4 µM] | x | x
Cc1ccccc1NC(=S)NNC(=O)c1csc2c1CCC(C)C2 (stereo not drawn) | 16.6% | -6.5% | 5.7% | -1.1% | 78.3* | 34.5*
SMILES | Giardia FBPA inh | LmPK inhibitor | Sm TGR inh | TbPYK inhibitor | Shiga inhibitor | CHX counter
Cc1ccsc1C(=O)NNC(=O)c1ccncc1 | x | x | -1.7% | -0.5% | x | x
Clc1ccccc1-c1nc(-c2ccccc2)n[nH]1 | -1.2% | -24.3% | -14.9% | 4.0% | 125.4* | 53.0*
CC(C)(C)c1ccc(-c2csc(NNC3=NCCCCC3)n2)cc1 | u | 8.0% | 19.6% | u | 29.8 | 20.0*
COC(=O)c1ccc(C(NC(=O)c2ccco2)[C@]2(C)C[C@H]2C2CCCCC2)cc1 (stereo partly drawn) | -2.8% | x | x | x | x | x
CS(=O)(=O)c1ccc2nc(NC(=O)Nc3ccc(Cl)cc3)sc2c1 | 2.5% | 3.2% | 3.3% | -5.8% | -13.2 | 8.2
CC(=O)Nc1c(C(=O)O)oc2ccc(Cl)cc12 | 16.1% | 0.0% | 2.8% | 6.6% | -10.1 | -1.3
Cc1ccc(N(Cc2cc(=O)[nH]c3ccccc23)C(=O)CCl)c(C)c1 | 5.9% | 1.7% | 12.6µM* | -12.5% | -11.1 | 0.6
O=C(N/N=C/c1ccc(O)cc1)c1cccc(N/N=C/c2ccc(O)cc2)c1 | -3.5% | 1.7% | u | -3.5% | 60.4* | 36.7*
O=c1oc(Cc2ccccc2)nc2ccccc12 | -10.4% | 0.0% | 6.6% | 4.1% | 14.5 | 13.7*
Cc1onc(-c2ccccc2)c1C(=O)N/N=C/c1cc(Br)c(Br)o1 | -19.4% | 1.4% | -12.2% | 2.4% | -4.4 | -4.1
COc1ccccc1CN1CCNC(=O)C1CC(=O)N(C)C1CCOCC1 (stereo not drawn) | x | x | x | 3.5% | x | x
CC(C)(C)C(=O)NC(=S)NCc1ccccc1 | -0.1% | 1.4% | 39.8µM* | 2.8% | -7.5 | -6.7
COc1ccccc1CNC(=O)c1cccn1-c1nnc(N2CCCC2)s1 | x | x | 5.5% | -4.2%[15.4 µM] | x | x
Cc1ccc(NC(=O)CCl)cc1S(=O)(=O)N1CCCCCC1 | -3.0% | 8.8% | 7.94µM* | 1.4% | 1.6 | 12.1
Cc1cc(C)c2c(N)c(C(=O)NC3CCCC3)sc2n1 | -13.6% | -0.2% | 1.1% | -27.8% | 70.3* | 20.1*
FC(F)Oc1ccc(-c2csc(NNC3=NCCCCC3)n2)cc1 | u | -4.5% | -0.8% | -21.4% | 34.7 | 21.3*
Cc1cccc(-c2nnc(SCc3ccccc3)o2)c1 | 2.4% | -0.1% | 11.7% | 4.0% | 92.1* | 28.3*
Cc1csc(NC(=O)c2ccc(S(=O)(=O)N(C)c3ccccc3)cc2)n1 | 4.7% | -1.6% | -5.4% | -9.4% | 41.6* | 33.6*
Cc1cnc(CN(C)C(=O)c2ccc3oc(Cc4ccc(Cl)cc4)nc3c2)[nH]1 | -4.2% | 3.7% | -2.4% | -5.9% | -13.6 | -1.2
CCc1ccc(NS(=O)(=O)c2ccc3[nH]cc(C(=O)NCc4ccc(C)cc4)c(=O)c3c2)cc1 | x | x | 20.2% | -3.3% | x | x
CS(=O)(=O)c1ccc(C(=O)Nc2ccc(N3CCOCC3)cc2)c(Cl)c1 | 6.3% | 0.6% | -16.4% | 1.7% | 12.0 | 10.3
